Measured values published in ChEMBL document CHEMBL3988442, “University of Dundee, Small-Polar-MMV Screening Library” (2021).

Tests used:
[1] = biological target: T1, Aspartate--tRNA(Asp/Asn) ligase (Mycobacterium tuberculosis (strain ATCC 25618 / H37Rv)) (UniProt P9WFW3); test: Assay for Asp RNA synthetase-1 from Mycobacterium tuberculosis; assay type: functional; parameters: scale not given: direction of the effect not stated beside the values; conditions: 30 µM; also: in the data most compounds retested in dose-response had high values
T1 sequence (whole entry): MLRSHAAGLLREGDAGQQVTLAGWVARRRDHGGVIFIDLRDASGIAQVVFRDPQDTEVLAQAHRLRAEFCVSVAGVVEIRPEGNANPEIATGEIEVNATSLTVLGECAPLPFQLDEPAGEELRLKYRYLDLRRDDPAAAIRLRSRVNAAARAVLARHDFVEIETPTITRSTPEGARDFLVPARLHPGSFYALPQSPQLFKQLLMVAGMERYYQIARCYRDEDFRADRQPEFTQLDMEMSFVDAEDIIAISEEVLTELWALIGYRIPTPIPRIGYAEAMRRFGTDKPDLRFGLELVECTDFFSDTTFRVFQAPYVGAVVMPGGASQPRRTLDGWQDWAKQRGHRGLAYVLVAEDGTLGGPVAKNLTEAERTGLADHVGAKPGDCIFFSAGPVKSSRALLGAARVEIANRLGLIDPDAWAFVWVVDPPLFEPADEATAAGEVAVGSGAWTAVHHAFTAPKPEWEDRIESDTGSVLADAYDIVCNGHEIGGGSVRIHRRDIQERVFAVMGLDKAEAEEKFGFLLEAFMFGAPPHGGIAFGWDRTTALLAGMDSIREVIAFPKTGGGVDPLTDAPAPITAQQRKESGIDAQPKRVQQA

[2] = biological target: Shiga toxin 2 (Escherichia coli O157:H7) (UniProt P09385+P09386); test: E. coli 0.157:H7 Shiga Toxin SOP - stx2 screening assay; assay type: functional; parameters: scale not given: direction of the effect not stated beside the values; conditions: 30 µM

Structure (SMILES)	Percent Effect [1] [%]	Percent Effect [2] [%]
CC(C)N(C)C(=O)CN1CCCC(c2ccc(C(=O)O)cc2)C1 (stereo not drawn)	-0.982	5.69
Cn1ncc2c(=O)[nH]c(CN(Cc3cccc(F)c3)C3CC3)nc21	-6.19	3.9
Cc1cnn(CC2CCCCN2CC(=O)NCc2ccccn2)c1 (stereo not drawn)	-0.659	0.25
O=C(CCc1cc2n(n1)CCCN(C(=O)c1cccnc1)C2)NC1CC1	-2.01	-9.98
Fc1ccc(CN2CCCC(Cn3cncn3)C2)c2ncccc12 (stereo not drawn)	14.3	-38.7
CS(=O)(=O)NCCCNC(=O)c1cccnc1O	5.28	-16.3
COCC1CN(CC2CC2)Cc2nn(C)cc21 (stereo not drawn)	12.6	-5.39
CC(C)N(CC(N)=O)Cc1csc(COc2ccc(F)cc2)n1	-2.28	1.96
COc1ccc2cc(C3CN(C(=O)C4CCOCC4)CCO3)ccc2c1 (stereo not drawn)	0.234	7.44
Cc1ccc(CS(=O)(=O)N2CC[C@H]3[C@H]2CCN3C)cc1	-3.51	-4.23
CN(Cc1ccccn1)C(=O)[C@]12COC[C@H]1CN(Cc1cnn(C)c1)C2	-0.844	-6.88
CN1C(=O)CC(c2cnn(C)c2)C12CCN(C(=O)C1CC=CC1)CC2 (stereo not drawn)	-2.73	-0.198
CC(OCC1CC1)C(=O)N1CCCN(Cc2cnn(C)c2)CC1 (stereo not drawn)	1.41	-83.1
Cc1cc(C(F)(F)F)nn1CC(C)C(=O)Nc1ccncc1 (stereo not drawn)	2.67	-18.1
N#Cc1c(F)cccc1N1CCN(S(=O)(=O)c2cccs2)CC1	4.83	-12.3
Cc1sc(NC(=O)CN(C)S(C)(=O)=O)c(C#N)c1C	1.76	-4.6
CC(C)NC(=O)N1CCC2(CC(=O)N(c3cccc(C#N)c3)C2)C1 (stereo not drawn)	5.75	8.35
Cc1cnn(CC2CCCN2CC(=O)N(C)CCC#N)c1 (stereo not drawn)	-0.546	-11.9
CCS(=O)(=O)NCCNC(=O)c1cc(Cl)c2c(c1)OCCCO2	5.01	-2.3
